Bioassay records deposited in PubChem BioAssay by National Center for Advancing Translational Sciences (NCATS).
AmpC inh detg = inhibitors of E. coli AmpC beta-lactamase with detergent | P00811 | AmpC hydrolysis of nitrocefin, absorbance 480 nm, 0.01% Triton | Potency, µM (top dose mostly 114 µM), for the others: top-dose activity change, negative = inhibition, hits mostly inhibitors | 370,000 compounds, 0.041% hits | AID 485294;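 also: 0% = no-compound wells and -100% = no-enzyme wells; nearly all actives have a fitted effect of over 25% in size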
Target sequence (P00811 whole entry, looked up): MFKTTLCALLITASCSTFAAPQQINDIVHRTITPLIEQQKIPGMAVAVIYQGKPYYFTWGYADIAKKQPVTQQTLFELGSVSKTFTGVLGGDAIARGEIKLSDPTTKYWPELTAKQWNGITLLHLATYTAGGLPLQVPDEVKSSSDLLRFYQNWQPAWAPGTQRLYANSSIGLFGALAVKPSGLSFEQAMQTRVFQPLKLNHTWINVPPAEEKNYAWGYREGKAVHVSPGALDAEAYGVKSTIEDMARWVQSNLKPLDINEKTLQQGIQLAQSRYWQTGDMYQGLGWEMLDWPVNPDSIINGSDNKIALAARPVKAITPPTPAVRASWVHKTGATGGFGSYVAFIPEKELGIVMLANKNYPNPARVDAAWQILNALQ
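AmpC (5.3 nM in the dispensed reagent) in 20 mM phosphate pH 7.0 with 0.01% (detergent screen) or 0.0001% Triton X-100 was preincubated with compounds for 15 min at room temperature. Nitrocefin was then added from an 800 uM solution, and hydrolysis was followed at 480 nm.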
Sm TGR block = inhibitors of Schistosoma mansoni thioredoxin glutathione reductase; Potency, µM (top dose mostly 114 µM), for the others: top-dose activity change, negative = inhibition, hits mostly inhibitors; purified TGR, DTNB reduction, TNB absorbance 405 nm; Q962Y6; 360,000 compounds, 3% hits; also: % is scaled to controls: 0 for no effect and ±100 for the full control effect; nearly all actives have a fitted effect of over 60% in size
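TGR 20 nM + NADPH 100 uM (dispensed conc.), cpd preinc 15 min RT; start with NADPH (500 uM addition) then DTNB (15 mM addition). Kinetic TNB absorbance, 405 nm filter. Four-parameter Hill fit across titration.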
SARS PLP yeast = inhibitors of SARS-CoV papain-like protease in yeast; 330,000 compounds, 0.19% hits; Potency, µM (doses to about 32.9 µM), for inactives: at the top dose activity, positive = growth rescue, most hits filed as activators; S. cerevisiae expressing SARS-CoV PLpro, growth rescue; calls by dose curve; also: 0% is about no effect; nearly all actives have a fitted effect of over 55% in size
Tb PYK inh = blocks Trypanosoma brucei pyruvate kinase | TbPYK enzyme, Kinase-Glo Plus ATP luminescence, 45 min | 410,000 compounds, 0.12% hits | Potency, µM (series often up to 76.8 µM), for inactives: at the highest dose activity, negative = inhibition, usual class: inhibitors | Q57TT1; also: % is scaled to controls: 0 for no effect and ±100 for the full control effect; nearly all actives have a fitted effect of over 50% in size
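Luminescent Kinase-Glo Plus end-point after 45 min room-temperature reaction of T. brucei pyruvate kinase started with 130 uM ADP (final). Buffer TEA 50 mM pH 7.2 with KCl, MgCl2, BSA, Tween-20; titration-based qHTS with fitted concentration-effect curves.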
RE007 growth inh = less growth of the S. pombe RE007 Vpr strain | S. pombe RE007 Vpr strain, BacTiter-Glo ATP luminescence, 24 h | Potency, µM (top dose mostly 92.2 µM), for the others: top-dose activity change, negative = less growth, usual class: inhibitors | 360,000 compounds, 0.21% hits | AID 651644; active = well fitted falling curve with a large enough effect; inconclusive = small, poorly fitted or top-dose-only effect; inactive = no such curve, though single readings can be large or run the other way; also: % is scaled to controls: 0 for no effect and ±100 for the full control effect; nearly all actives have a fitted effect of over 50% in size
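Fission yeast RE007 carrying one integrated HIV-1 vpr copy, seeded at OD 0.01 in PMG+AL medium with 23 nL pinned compound. Grown 24 h at 30 degrees; viability read by BacTiter-Glo luminescence after 5 min.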
AmpC inh no detg = blocks E. coli AmpC beta-lactamase in detergent-free assay. AmpC nitrocefin hydrolysis, absorbance 480 nm, 0.0001% Triton. Potency, µM (series often up to 57.1 µM), for the others: at the highest dose activity change, negative = inhibition, usual class: inhibitors. P00811. AID 485341. 330,000 compounds, 0.52% hits;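 also: plate controls were no compound for no effect and no enzyme for full effect; nearly all actives have a fitted effect of over 20% in size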
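20 mM phosphate pH 7.0 + 0.01% (detergent screen) or 0.0001% Triton X-100; 5.3 nM AmpC reagent; cpd preinc 15 min RT; nitrocefin (800 uM stock) to start; A480 q20 s × 4 min; Activity was normalised to no-enzyme and no-compound control wells.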
Active calls of the source: *; ? = inconclusive; nt = no result given; [ ] = another dose, or the depositor's remark. Compounds with a hit are over-represented: about 3.3% of the library has one in this group of screens. Unless noted, calls follow the shape of the dose curve; as a rule, active = well fitted curve in the direction sought with a large enough effect; inconclusive = small, poorly fitted or top-dose-only effect, or another doubt; inactive = no such curve, though single readings can be large; an effect the other way counts as inactive or inconclusive. Potency is read from the fitted curve at half-maximal effect.

SMILES	AmpC inh detg	Sm TGR block	SARS PLP yeast	Tb PYK inh	RE007 growth inh	AmpC inh no detg
COc1cccc(-n2c(-c3ccc4[nH]c(C)c(C)c4c3)n[nH]c2=S)c1	-6%	-4%	1%	7.9µM*	-2%	-36%
O=C(Cn1c(-c2cccs2)cc2ccccc21)NCCCN1CCN(c2cccc(Cl)c2)CC1	4%	?	nt	-10%	nt	nt
CCc1ccc(C(=O)c2cn(Cc3ccc(F)cc3)c3cc(OC)c(OC)cc3c2=O)cc1	-10%	6%	nt	-7%	nt	nt
COc1ccc(-c2cc(C(=O)N(C)CC(=O)Nc3cccc(F)c3)c3ccccc3n2)cc1OC	nt	nt	nt	3%	3%	nt
COc1ccc(C(=O)Nc2oc(-c3ccccc3)c(-c3ccccc3)c2C#N)cc1	-6%	14%	3%	5%	2%	8.9µM*
CCOc1cc(C2C3=C(CCCC3=O)N(CC(=O)O)C3=C2C(=O)CCC3)ccc1OC	-10%	89µM*	-10%	-7%	6%	-6%
Cc1ccccc1CSCC1Nc2ccc(C(=O)NCCc3ccccc3)cc2NC1=O (stereo not given)	nt	nt	nt	?	32µM*	nt
O=C(NC(=S)Nc1ccc(F)c(Cl)c1)C1CC1	9%	16µM*	19%	5%	-19%	-33%
O=C1C2C(C(=O)N1/N=C/c1ccc(N3CCCCC3)o1)C1C=CC2C12CC2 (stereo not given)	2%	4µM*	22%	25µM*	0%	60%
COc1ccc(CN2CCN(Cc3ccc(C)cc3)C(CCO)C2)cc1OC (stereo not given)	4%	0%	0%	1%	7%	39%
Cc1ccc(CN2COc3ccc4c(-c5ccccc5)cc(=O)oc4c3C2)cc1	13%	13%	nt	4%	nt	nt
COc1ccc(OC)c(S(=O)(=O)NCC(c2ccco2)S(=O)(=O)c2ccccc2)c1 (stereo not given)	-20%	0.32µM*	-2%	-1%	-21%	-22%
CN1CCN(Cc2cc(COCc3ccccc3)c3cccnc3c2O)CC1	?	25µM*	4%	-3%	-22%	36%
Cc1cccc(C)c1NC(=O)CC12CCCN1CCC2	nt	nt	nt	3%	nt	nt
Cc1ccccc1-c1cc2nccc(-c3cc(Cl)ccc3O)n2n1	-2%	7%	nt	8%	nt	nt
O=C(C1=C[C@@H](C2CCCCC2)C[C@@H](OCCCCO)O1)N1CCN(Cc2ccc3c(c2)OCO3)CC1	9%	-1%	-1%	0%	4%	196%
Cc1ccc(N(Cc2cc3ccc(C)cc3[nH]c2=O)C(=O)c2ccco2)cc1	-10%	2.2µM*	1%	-17%	2%	-28%
O=C(NCc1ccco1)[C@@H]1CCCN1C(=O)c1cccs1	-2%	40µM*	3%	-8%	10%	-12%
CCOc1ccc(C(C)=O)cc1COc1ccc(C)nc1[N+](=O)[O-]	-4%	10µM*	-2%	3%	-7%	-8%
Cc1ccccc1N1C(=O)CC(Sc2nnc(-c3ccccc3)o2)C1=O (stereo not given)	-14%	2.8µM*	-35%	?	?	-18%
Cc1cccc(N2CCN(C(=O)c3cc4ccc5cccnc5c4[nH]3)CC2C)c1 (stereo not given)	-4%	-12%	nt	0%	nt	nt
CCc1ccc(Sc2cc(C(=O)NCc3cccc(OC)c3)c3ccccc3n2)cc1	10%	8%	nt	-7%	nt	nt
COCCCN1C(=O)C(O)=C(C(=O)c2ccco2)C1c1ccccc1 (stereo not given)	?	1%	-5%	8%	-12%	-6%
N#Cc1ccc(-c2ccco2)nc1SCC(=O)c1ccc(Cl)cc1	0%	-16%	2%	-2%	-1%	10µM*
Cc1cc(C)c(NC(=O)CSc2nc(C)cc(C)c2C#N)c(C)c1	2%	-1%	nt	0%	nt	nt
SMILES	AmpC inh detg	Sm TGR block	SARS PLP yeast	Tb PYK inh	RE007 growth inh	AmpC inh no detg
N#CCCn1c(SCC(=O)NCc2ccco2)nc2ccccc21	-8%	40µM*	13%[6.58 µM]	-2%	-10%	-9%
O=C1NC(=O)N(Cc2ccccc2)C(=O)/C1=C/C=C/c1ccco1	-6%	6.3µM*	-5%	6%	1%	?
COc1cccc(C2C(C(=O)/C=C/c3ccco3)=C(O)C(=O)N2CCN2CCOCC2)c1 (stereo not given)	8%	4.5µM*	0%	-12%	5%	12%
COc1ccccc1C(=O)NCCSc1c(C)[nH]c2ccccc12	-6%	2%	nt	-4%	nt	nt
Cc1noc(NS(=O)(=O)c2ccc(NC(=O)CCn3c(=O)oc4ccccc43)cc2)c1C	-5%	16µM*	-21%	-6%	20%	-6%
Cc1nn(-c2ccc(F)cc2)c2nc(N)c(C#N)c(-c3ccc(O)c(O)c3)c12	2%	-13%	-1%	-9%	9%	14µM*
COc1cccc(-c2nc(CS(=O)(=O)CC(=O)NC3CCCC3)c(C)o2)c1	0%	45µM*	24%	3%	4%	53%
Cc1ccc([C@@H]2[C@@H]3C(=O)N(C)C(=O)[C@@H]3[C@]3(C)C(=O)N(Cc4ccccc4)CC(=O)N23)o1	?	45µM*	3%	-15%	-5%	25%
Cc1ccc(C2C=C(c3ccccc3)Nc3ncnn32)cc1 (stereo not given)	nt	nt	nt	-13%	3%	nt
CCOC(=O)/C(C#N)=C\c1cn(C)c2ccccc12	-4%	49%	-1%	-4%	1%	6%
O=C(CCNS(=O)(=O)c1cccs1)NCc1ccco1	?	79µM*	1%	-1%	-8%	-11%
CCCSc1nc(O)c(C2OC(=O)c3c2ccc(OC)c3OC)c(=O)n1-c1ccccc1 (stereo not given)	?	11µM*	3%	-13%	6%	-21%
CN(C)C(=O)CN1CCN(C(=O)CCl)CC1	?	45µM*	-2%	8%	14%	-29%
Cc1ccc(NC(=O)CN(Cc2ccccc2)S(=O)(=O)c2ccc3nc(C)sc3c2)c(C)c1	13%	0%	nt	0%	nt	nt
COc1ccc(CNCc2c(C(=O)O)n(Cc3ccc(F)cc3)c3cc(C)ccc23)cc1OC	-1%	8%	nt	5%	nt	nt
O=C(c1ccco1)N1CCN(C(=O)c2cc(-c3ccccn3)nc3ccc(Cl)cc23)CC1	3%	7.9µM*	2%	?	0%	108%
O=S(=O)(NCC(c1ccco1)S(=O)(=O)c1ccccc1)c1ccccc1 (stereo not given)	1%	?	nt	3%	nt	nt
O=C(CNC(=O)c1ccco1)Nc1ccc(F)cc1	-1%	1%	-1%	-2%	-1%	-5%
O=C(/C=C/c1cccc([N+](=O)[O-])c1)c1cccs1	-13%	-21%	-61%	9%	?	-12%
COc1ccc(N(C(=O)c2ccncc2)S(=O)(=O)c2cccc([N+](=O)[O-])c2)cc1	-4%	32µM*	3%	5%	-17%	26%
